Measured values reported in PubChem BioAssay AID1030 (National Center for Advancing Translational Sciences (NCATS), 2008).
In all, about 220,000 compounds went through this assay and about 16,000 (7.3%) were called active. Another 25% or so got no clear call; they are omitted. Calls come from the whole dose curve; as a rule, active = well fitted inhibition curve with a large enough effect (not every such curve was filed as active); inconclusive = small, poorly fitted or top-dose-only effect, or another doubt; inactive = no such curve, though single readings can be large or run the other way. Only a selection was taken, and actives are over-represented in it overall.

biological target: Aldehyde dehydrogenase 1A1 (Homo sapiens) (UniProt P00352); experiment: qHTS Assay for Inhibitors of Aldehyde Dehydrogenase 1 (ALDH1A1); settings: Purified ALDH1A1, NADH fluorescence, propionaldehyde substrate; series mostly up to 75.3 µM;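 for activity, negative = inhibition: plate controls were no enzyme wells and a reference inhibitor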
Sequence (P00352 whole entry, looked up): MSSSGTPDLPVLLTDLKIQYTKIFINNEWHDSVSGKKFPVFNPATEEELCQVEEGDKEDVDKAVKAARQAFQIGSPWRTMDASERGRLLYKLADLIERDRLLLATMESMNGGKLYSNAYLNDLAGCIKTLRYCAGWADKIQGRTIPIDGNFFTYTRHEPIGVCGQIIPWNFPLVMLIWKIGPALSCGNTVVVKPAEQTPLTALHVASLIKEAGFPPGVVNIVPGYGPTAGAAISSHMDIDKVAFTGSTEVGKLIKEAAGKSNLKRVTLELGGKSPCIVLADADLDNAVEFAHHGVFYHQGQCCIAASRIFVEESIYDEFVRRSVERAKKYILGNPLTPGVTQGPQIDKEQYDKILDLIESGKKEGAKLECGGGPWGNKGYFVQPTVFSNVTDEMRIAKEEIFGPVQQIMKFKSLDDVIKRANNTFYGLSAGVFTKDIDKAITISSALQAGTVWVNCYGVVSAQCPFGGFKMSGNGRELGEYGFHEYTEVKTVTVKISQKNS
Potency is the fitted concentration of half-maximal effect.

Potency, inactive:
COc1ccc(CC(=O)NCc2nnc(SCC(=O)Nc3ncc(C)s3)n2C)cc1
COC(=O)COc1ccc(C2NC(=O)NC(C)=C2C(=O)NCc2ccccc2)cc1OC (stereo unspecified)
O=C(COc1ccc(NC(=O)c2ccccc2[N+](=O)[O-])cc1)c1ccc(F)cc1
CN1CCN(c2ccc(CNS(=O)(=O)c3cccc(F)c3)cc2)CC1
Cc1ccc(S(=O)(=O)CC(=O)Nc2c(C)n(C)n(-c3ccccc3)c2=O)cc1
O=C(N/N=C/c1ccc2c(c1)OCO2)C(=O)N1CCCC1
CCOC(=O)c1cccc(NC(=O)CCOc2ccccc2)c1
Cc1cccc(N(CC(=O)N2CCOCC2)S(C)(=O)=O)c1
CC(CCn1cccn1)NC(=O)CCc1nnc(CCc2ccccc2)o1 (stereo unspecified)
CC(OC(=O)c1ccc2ccccc2n1)C(=O)c1ccccc1 (stereo unspecified)
COc1cc(CN(C)Cc2nc3cc(C(F)(F)F)ccc3c(=O)[nH]2)ccc1OC(F)F
CN(C)C(CNC(=O)Cc1ccc([N+](=O)[O-])cc1)c1ccccc1 (stereo unspecified)
Cn1c(Cc2cccc3ccccc23)nnc1SCC(=O)N1CCN(c2cccc(Cl)c2)CC1
CCCCn1nc(C(=O)Nc2ccc(S(=O)(=O)Nc3ncccn3)cc2)c2ccccc2c1=O
COC(=O)C1=C(N)Oc2c(oc(CO)cc2=O)C1c1c(F)cccc1Cl (stereo unspecified)
COc1cccc(OC)c1C(=O)OCC(=O)/C(C#N)=C(\C)N
COc1ccc(-c2nc3cc([N+](=O)[O-])ccc3o2)cc1OC
CCOC(=O)c1cc2ccccc2nc1C
CCN(C(=O)COC(=O)/C=C/c1nc2ccccc2s1)C1CCS(=O)(=O)C1 (stereo unspecified)
Oc1c(CN2CCN(c3ccc(F)cc3)CC2)cc(Cl)c2cccnc12
Cc1ccc(-c2cn(S(=O)(=O)c3cccc([N+](=O)[O-])c3)nc2N)cc1
NC(=O)COC(=O)/C=C/c1ccc2ccccc2n1
CCOC(=O)c1ccc(NC(=O)c2cc(=O)[nH]c3ccccc23)cc1
O=C(CCSc1ccccc1)N1CCN(c2ccccc2F)CC1
CCC(=O)c1ccc(N2CCN(C(=O)c3cc([N+](=O)[O-])ccc3F)CC2)c(F)c1
CC(=O)Nc1ccccc1OC(C)C(=O)N1CCC(C)CC1 (stereo unspecified)
O=C(NCc1ccco1)c1ccc(Cn2c(=O)c3sccc3n(Cc3ccc(F)cc3)c2=O)cc1
COc1cc(NC(=O)c2cccs2)ccc1NC(=O)c1ccccc1Cl
CCc1nnc(NC(=O)c2cccc(S(=O)(=O)N(C)c3ccc(OC)cc3)c2)s1
COc1ccc(-c2nn(-c3ccccc3)cc2CN2CCCO2)c(F)c1
Cc1cc(C)c2nc(SCC(=O)N(C)C3CCS(=O)(=O)C3)cc(C)c2c1 (stereo unspecified)
S=c1[nH]nc(-c2cccnc2)n1/N=C/C(Cl)=C\c1ccccc1
Cc1ccc(NC(=O)N2CCSc3ccccc32)cc1
Cc1ccc(C(=O)Cc2nnc(C)s2)cc1
Cc1ccnc(Nc2nc3ccccc3s2)n1
CCOc1ccc(S(=O)(=O)Nc2ccncc2)c(C)c1C
CCCCOCCCNC(=O)c1ccccc1OCC
CC(C)[C@@H]1NC(=O)c2cc([N+](=O)[O-])cc(I)c2NCCC[C@@H](C(=O)NC(CC(=O)O)C(N)=O)NC(=O)[C@H](CO)NC1=O (stereo partly specified)
CCS(=O)(=O)c1ccc(C(=O)NC)c(Cl)c1Cl
O=C(NCc1ccco1)c1nn2cccnc2c1Cl
Cc1ccc(-n2c(O)c(C=Nc3ccc(S(=O)(=O)Nc4ncccn4)cc3)c3ccccc3c2=O)cc1C
Cc1sc2nc(CSCC(=O)Nc3c(Cl)cccc3Cl)[nH]c(=O)c2c1C
c1ccc(Nc2n[nH]nc2-c2ccccc2)cc1
CCOC(=O)C1=C(C)Nc2nc3ccccc3n2C1c1cccs1 (stereo unspecified)
CCOC(=O)n1c(SCC(=O)N(CC)CC)nc2ccccc21
CNCC(O)CN1CCN(c2ccccc2OC)CC1 (stereo unspecified)
CC(c1ccco1)N(C(=O)COc1ccccc1[N+](=O)[O-])c1ccccn1 (stereo unspecified)
CC(C)(C)NC(=O)c1ccc(Cn2cc(C(F)(F)F)ccc2=O)cc1
OC[C@H]1O[C@@H](n2cnc3c(NC4CCCC4)ncnc32)[C@H](O)[C@H]1O
O=C(c1ccc(F)cc1)c1cn(Cc2ccc(F)cc2)c2cc3c(cc2c1=O)OCCO3
Cc1nn(-c2ccccc2)c2c1C(c1cccc([N+](=O)[O-])c1)N(c1ccccc1)C(=O)N2 (stereo unspecified)
Cc1ccc(NC(=S)NC2CCCC2)cc1
CC(C)n1c(-c2ccncc2)n[nH]c1=S
COc1ccc(-n2c(SCC(=O)Nc3sc4c(c3C#N)CCCC4)nnc2-c2ccc(O)cc2)cc1

Potency, active:
COc1ccccc1CSc1ncc(-c2ccc([N+](=O)[O-])cc2)[nH]1 28.2 µM
Cc1oc(-c2ccccc2Cl)[n+]([O-])c1C 22.4 µM
CCOc1cc(C(=S)N2CCOCC2)ccc1O 8.91 µM
O=[N+]([O-])c1c(NCCO)cc(Sc2nc3ccccc3s2)c2nonc12 8.91 µM
CCCCNC(=O)CSc1nc2ccc(NC(=O)CSc3nnc(N)s3)cc2s1 20 µM
Cc1ccc(N=C2NC(=O)/C(=C/C=C/c3ccco3)S2)cc1C 7.94 µM
O=CN1CCN(C2CC(=O)N(c3ccc4c(c3)OCO4)C2=O)CC1 (stereo unspecified) 12.6 µM
O=C1c2ccccc2C(=O)N1CCC(O)C[N+](=O)[O-] (stereo unspecified) 22.4 µM
COc1ccc(C(=O)Nc2cc(C)ccc2NC(=O)COc2ccccc2)cc1 3.98 µM
C/C(CCc1ccccc1)=N\NC(=O)c1ccc(CN2CCOCC2)cc1 25.1 µM
CC(C)CCN1CCN(C/C=C/c2ccco2)CC1CCO (stereo unspecified) 28.2 µM
S=c1[nH]nc(NCCc2ccccc2)s1 12.6 µM
O=C(NC(=S)Nc1ccc(S(=O)(=O)N2CCOCC2)cc1)c1ccccc1[N+](=O)[O-] 7.94 µM
CC(C)(C)C(=O)/C(C#N)=C/c1ccc(O)cc1 1.58 µM
COCCn1nnnc1C(c1cc2ccc(OC)cc2[nH]c1=O)N1CCc2ccccc2C1 (stereo unspecified) 25.1 µM
COc1ccc(C(=O)NC(=S)Nc2ccccc2N2CCN(S(C)(=O)=O)CC2)cc1OC 0.501 µM

activity, negative = inhibition, inactive:
COC(=O)CCCC1=CC2=CC(=O)C(C)(OC(=O)c3cccs3)C(=O)C2=CN1CC1CC1 (stereo unspecified) -4.48% [at 13.5 µM]
